# Reference: the supplement of paper PMC12669797
# “And” between values parts separate entries of the source, which are not always exact repeats. Equal entries are not always repeated. Structures can show the parent of a compound that is named as a salt. ± gives the standard deviation of the averaged measurements.
# What was measured:
# [1] = test system: ES2; assay: cell viability relative to DMSO control (MTS) (fraction of DMSO control); higher = more viable cells / less growth inhibition; conditions: 10 µM; 48 h
# Summary of the method: (§1)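 TOV-21G and ES2 clear cell carcinoma cells were seeded at 5000 cells per well in 96-well plates and grown for 24 h. Cells then received a 367-compound […] library at 10 µM final concentration, with DMSO in control wells. After 48 h, viability was read by MTS assay (CellTiter 96 AQueous One Solution) following the maker's protocol. Cell viability is expressed as a fraction of the DMSO control.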
# [2] = test system: TOV-21G; assay: as above; conditions: 10 µM; 48 h
# Summary of the method: as §1
SMILES,cell viability [1],cell viability [2]
O=c1oc2c(O)c(O)cc3c(=O)oc4c(O)c(O)cc1c4c23 [Ellagic acid],0.827,0.935
C/C=C/C/C=C/CCC(=O)[C@H]1O[C@H]1C(N)=O [Cerulenin],1.4,1.03
COc1cc2c(NC3CCN(C(C)C)CC3)nc(C3CCCCC3)nc2cc1OCCCN1CCCC1,0.337,0.486
CN(C)CCCCC(=O)Nc1ccc(NC(=S)NC(=O)c2ccc(C(C)(C)C)cc2)cc1 [Tenovin-6],0.406,0.274
Oc1c2ccccc2c2c3c(cccc13)N=N2,0.721 ± 0.32,0.65 ± 0.023
O=C(CCCCCN1C(=O)c2cccc3cccc(c23)C1=O)NO [Scriptaid],0.311,0.367
CN(C)c1ccccc1CN1CCCN(Cc2ccccc2N(C)C)C1c1ccncc1,0.853,0.229
NC(=O)c1ccc(-c2nc(-c3ccccn3)c(-c3ccc4c(c3)OCO4)[nH]2)cc1,1.08 and 1.11,0.993 and 1.03
CCn1cc(C(=O)O)c(=O)c2ccc(C)nc21 [Nalidixic acid],0.981,1.12
COc1cc2ncnc(Nc3ccc(NC(=O)c4ccccc4)cc3)c2cc1OC [Aurora kinase inhibitor II],1.09,0.688
CNC(=N)NCCC[C@H](N)C(=O)O,0.909,0.974
C[n+]1cc2c3c(ccc2c2ccc4cc5c(cc4c21)OCO5)OCO3 [Sanguinarine],0.385,0.253
Cc1c[nH]c(/C=C2\C(=O)Nc3ccccc32)c1CCC(=O)O,1.1,1.08
C=CCc1cccc(/C=N/NC(=O)CN2CCN(Cc3ccccc3)CC2)c1O,0.787,0.821
CO[C@H]1C[C@@H]2CC[C@@H](C)[C@@](O)(O2)C(=O)C(=O)N2CCCC[C@H]2C(=O)O[C@H]([C@H](C)C[C@@H]2CC[C@@H](OCCO)[C@H](OC)C2)CC(=O)[C@H](C)/C=C(\C)[C@@H](O)[C@@H](OC)C(=O)[C@H](C)C[C@H](C)/C=C/C=C/C=C/1C [everolimus],1.02,0.831
C[C@@H]1C[C@H]2[C@@H]3CCC4=CC(=O)C=C[C@]4(C)[C@@]3(F)[C@@H](O)C[C@]2(C)[C@@]1(O)C(=O)CO [Dexamethasone],1.01,1.29
N#C/C(=C\c1ccc2oc(=O)[nH]c2c1)C(=O)c1ccc(O)c(O)c1,0.972,1.13
C[S+]([O-])c1ccc(-c2nc(-c3ccc(F)cc3)c(-c3ccncc3)[nH]2)cc1 (centres undefined),0.916,0.908
CN(Cc1cnc2nc(N)nc(N)c2n1)c1ccc(C(=O)N[C@@H](CCC(=O)O)C(=O)O)cc1 [Methotrexate],1.16,0.872
CC(C)[C@H](CO)Nc1nc(Nc2cccc(Cl)c2)c2ncn(C(C)C)c2n1 [purvalanol A],0.657,0.607
C[C@@H](Oc1cc(-c2cnn(C3CCNCC3)c2)cnc1N)c1c(Cl)ccc(F)c1Cl [crizotinib],0.34,0.333

SMILES,cell viability [1],cell viability [2]
O=C(O)c1ccccc1Nc1ccccc1 [N-phenylanthranilic acid],1.02,0.995
COc1cc2nccc(Oc3ccc(NC(=S)NC(=O)c4ccccc4C)cc3)c2cc1OC [PDGF receptor tyrosine kinase inhibitor V],0.874,0.525
Cc1c2oc3c(C)ccc(C(=O)N[C@@H]4C(=O)N[C@H](C(C)C)C(=O)N5CCC[C@H]5C(=O)N(C)CC(=O)N(C)[C@@H](C(C)C)C(=O)O[C@@H]4C)c3nc-2c(C(=O)N[C@@H]2C(=O)N[C@H](C(C)C)C(=O)N3CCC[C@H]3C(=O)N(C)CC(=O)N(C)[C@@H](C(C)C)C(=O)O[C@@H]2C)c(N)c1=O [Actinomycin D],0.584,0.456
CC[C@@]1(O)C[C@H](O[C@H]2C[C@H](N(C)C)[C@H](O[C@H]3C[C@H](O)[C@H](O[C@H]4CCC(=O)[C@H](C)O4)[C@H](C)O3)[C@H](C)O2)c2c(cc3c(c2O)C(=O)c2c(O)cccc2C3=O)[C@H]1C(=O)OC [Aclarubicin],0.6,0.385
CNC(=O)[C@H](Cc1c[nH]c2ccccc12)NC(=O)[C@@H](CC(=O)NO)CC(C)C,1.02,0.959
O=C(Nc1cccc(NC(=O)c2cccc(O)c2O)c1)c1cccc(O)c1O,0.614,0.302
CC1=C(/C=C/C(C)=C/C=C/C(C)=C/C(=O)O)C(C)(C)CCC1 [tretinoin],1.01,1.51
Ic1cccc(CSc2nnc(-c3ccncc3)o2)c1 [GSK-3 inhibitor II],1.09,1.19
COC(=O)[C@H](CC(C)C)NC(=O)c1ccc(NC[C@@H](N)CS)cc1-c1ccccc1,1.09,0.633
O=Nc1c(-c2c(O)[nH]c3ccccc23)[nH]c2ccccc12 [indirubin-3'-monoxime],0.696,0.491
NC(=O)c1cccc2cn(-c3ccc([C@@H]4CCCNC4)cc3)nc12 [MK-4827 (Niraparib)],0.61,0.783
CC(C)C[C@@H](N)[C@H](O)C(=O)N[C@H](C(=O)N[C@H](C(=O)N[C@@H](CC(=O)O)C(=O)O)C(C)C)C(C)C [Amastatin],0.963,1.02
COc1cc(O)c(CC=C(C)C)c(O)c1C(=O)/C=C/c1ccc(O)cc1 [Xanthohumol],1.07,1.01
CO[C@H]1C[C@@H]2CC[C@@H](C)[C@@](O)(O2)C(=O)C(=O)N2CCCC[C@H]2C(=O)O[C@H]([C@H](C)C[C@@H]2CC[C@@H](O)[C@H](OC)C2)CC(=O)[C@H](C)/C=C(\C)[C@@H](O)[C@@H](OC)C(=O)[C@H](C)C[C@H](C)/C=C/C=C/C=C/1C [Rapamycin],0.854,0.576
CO[C@H]1C[C@@H]2CC[C@@H](C)[C@@](O)(O2)C(=O)C(=O)N2CCCC[C@H]2C(=O)O[C@H]([C@H](C)C[C@@H]2CC[C@@H](OC(=O)C(C)(CO)CO)[C@H](OC)C2)CC(=O)[C@H](C)/C=C(\C)[C@@H](O)[C@@H](OC)C(=O)[C@H](C)C[C@H](C)/C=C/C=C/C=C/1C [temsirolimus],0.824,0.516
CCC(=C/[C@H](C)C/C=C/C(C)=C/[C@@H](C)C(=O)[C@@H](C)[C@H](O)[C@@H](C)C/C(C)=C/C(=O)O)/C=C/[C@@H]1OC(=O)C=C[C@@H]1C [Leptomycin B*],0.406,0.39
Cc1nc2sccn2c(=O)c1CCN1CCC(=C(c2ccccc2)c2ccc(F)cc2)CC1,0.963,1.04
CC(C)n1nc(-c2cc3cc(O)ccc3[nH]2)c2c(N)ncnc21 [Torkinib],0.417,0.38
Cc1cc([N+](=O)[O-])ccc1NS(=O)(=O)c1cc(Cl)ccc1Cl,0.894,1.14
COc1cc([C@@H]2c3cc4c(cc3[C@@H](O[C@@H]3O[C@@H]5CO[C@@H](C)O[C@H]5[C@H](O)[C@H]3O)[C@H]3COC(=O)[C@H]23)OCO4)cc(OC)c1O [Etoposide (VP-16)],0.655,0.658
NC(=O)c1ccc(I)c([N+](=O)[O-])c1 [BSI-201 (Iniparib)],0.778,1.29

SMILES,cell viability [1],cell viability [2]
CC(C)(C)c1nc2c3cc[nH]c(=O)c3c3cc(F)ccc3c2[nH]1 [JAK Inhibitor I],0.561,0.662
Cc1nc(Nc2ncc(C(=O)Nc3c(C)cccc3Cl)s2)cc(N2CCN(CCO)CC2)n1 [dasatinib],0.608,0.815
CCCCCCCCCCCCCCOc1ccc(C(=O)O)o1,1.21,0.947
O=C1CCC(N2C(=O)c3ccccc3C2=O)C(=O)N1 (centres undefined) [thalidomide],0.958,0.989
O=C(c1cc(Cc2n[nH]c(=O)c3ccccc23)ccc1F)N1CCN(C(=O)C2CC2)CC1 [Olaparib],0.77,0.888
CCCCCCCCCCC1=C(C)C(=O)C(OC)=C(OC)C1=O [Decylubiquinone],1.02,0.981
CSc1ccc(/C=C2/C(C)=C(CC(=O)O)c3cc(F)ccc32)cc1 [Sulindac sulfide],1.38,1.3
COC(=O)C[C@H](NC(=O)[C@H](C)NC(=O)[C@@H](NC(=O)OCc1ccccc1)C(C)C)C(=O)CF,1.42,1.16
COC(=O)Nc1nc2cc(C(=O)c3cccs3)ccc2[nH]1 [Nocodazole],0.451,0.464
CNCCCN1c2ccccc2CCc2ccccc21 [desipramine hydrochloride],0.954,0.745
O=C(Cc1ccccc1)Nc1c2c(nc3ccccc13)N(Cc1ccccc1)CC2,0.96,0.839
Nc1cccc2c1CN(C1CCC(=O)NC1=O)C2=O (centres undefined) [lenalidomide],0.928,0.954
CC(ONC(=O)c1cc(C(F)(F)F)cc(C(F)(F)F)c1)C(=O)Nc1ccc(Cl)cc1 (centres undefined),1.24,1.21
"N#CCCc1ccc2c(c1)-c1[nH]c3ccc([N+](=O)[O-])cc3c1CC(=O)N2 [Alsterpaullone, 2-cyanoethyl]",0.893,0.778
O=C1NC(=O)c2c1c1c3ccccc3[nH]c1n1cncc21 [isogranulatimide],1.12,1.47
Cc1cn(-c2cc(NC(=O)c3ccc(C)c(Nc4nccc(-c5cccnc5)n4)c3)cc(C(F)(F)F)c2)cn1 [nilotinib],0.751,0.709
CCCCC[C@H](CC(=O)NO)C(=O)N[C@H](C(=O)N1CCC[C@H]1CO)C(C)C [Actinonin],1,0.848
COc1cc2ncnc(Nc3ccc(F)c(Cl)c3)c2cc1OCCCN1CCOCC1 [gefitinib],0.825,0.889
"CCNCCCNCCCCNCCCNCC [N1,N12-Diethylspermine (BESpm)]",1,0.731
C[C@]1(O)C[C@@H](c2nc(-c3ccc4ccc(-c5ccccc5)nc4c3)c3c(N)nccn32)C1,0.62,0.875
